Laboratory results from PubChem BioAssay (Tox21).
Several values for one entry are separate records, joined by “and”; a condition that tells them apart may be missing. Identical values can stand only once. Inconclusive results are not listed. Where a call stands in place of a potency, no number is given. Some structures have more than one record in an assay (separate samples or runs), and their calls can disagree. Activity calls are given as the source filed them. Calls come from the whole dose curve; as a rule, active = well fitted curve in the direction sought with a large enough effect in the repeat runs; inconclusive = weak or mixed curves; inactive = no such curve, though single readings can be large; an effect the other way counts as inactive or inconclusive.

Experiment: qHTS RealTime-Glo MT Cell Viability Assay in HEK293 cells - 32 hour (AID 1224868)
Details: RealTime-Glo luminescence; series mostly up to 76.8 µM
Summary of the method: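 Assay medium contained NanoLuc luciferase plus cell-permeant prosubstrate, added with HEK293 cells at 600 cells/well. After 5 h at 37 C/5% CO2 compounds were added; plates stayed at 37 C for 40 h with serial luminescence reads.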
Note: nearly all actives have a fitted effect of over 50% in size.
Potency is the fitted concentration of half-maximal effect.

| Structure (SMILES) | Potency |
| --- | --- |
| CC(C)(C)c1cccc(C(C)(C)C)c1O | 24 µM (active) and inactive |
| O=C1OC2(c3ccccc31)c1cc(I)c(O)c(I)c1Oc1c2cc(I)c(O)c1I | 49.1 µM (active) and inactive |
| Oc1c(Cl)ccc(Cl)c1Cl | inactive |
| C=CN1CCCC1=O | inactive |
| NCCOCCO | inactive |
| CCCOCCO | inactive |
| CC1(C)C(C=C(Cl)Cl)C1C(=O)OCc1cccc(Oc2ccccc2)c1 (stereo unspecified) | inactive |
| Brc1nc2ccccc2s1 | inactive |
| CCCCCC=O | inactive |
| CN(C)C | inactive |
| c1ccc2c(c1)[nH]c1ccccc12 | inactive |
| O=C(O)CCCCCCCCCCCC(=O)O | inactive |
| NCCN | inactive |
| CC1(C)O[C@@H]2C[C@H]3[C@@H]4C[C@H](F)C5=CC(=O)C=C[C@]5(C)[C@@]4(F)[C@@H](O)C[C@]3(C)[C@]2(C(=O)CO)O1 | inactive |
| CCCCCCC(C)O (stereo unspecified) | inactive |

Experiment: A CellTox Green Cytotoxicity Assay to monitor cytotoxicity in HEK293 cells - 0 hour (AID 1224869)
Details: CellTox Green fluorescence; series mostly up to 76.8 µM
Summary of the method: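 HEK293 cells premixed with CellTox Green dye were seeded at 600 cells/well and left 5 h at 37 C/5% CO2 before pin transfer of 23 nL compound in DMSO. Fluorescence from dye bound to dead-cell DNA was read during 40 h treatment.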

| Structure (SMILES) | Potency |
| --- | --- |
| CCC(Cc1c(I)cc(I)c(N)c1I)C(=O)O (stereo unspecified) | inactive |
| CCO[Si](CCCNC(N)=O)(OCC)OCC | inactive |
| CCCCCCCCCCC(CO)CCCCCCCC (stereo unspecified) | inactive |
| CN1CCOCC1 | inactive |
| CCCN1C=CN(C)C1 | inactive |
| Nc1cc([N+](=O)[O-])ccc1C(=O)O | inactive |
| COc1cc([C@H]2Oc3cc([C@H]4Oc5cc(O)cc(O)c5C(=O)[C@@H]4O)ccc3O[C@@H]2CO)ccc1O | inactive and 15.1 µM (active) |
| Cc1ccc(S(=O)(=O)NCl)cc1 | inactive |
| O=C(O)c1cc(=O)[nH]c(=O)[nH]1 | inactive |
| [O-]/[N+](=N\O)c1ccccc1 | inactive |
| CC(=O)Nc1ccc2c(c1)Cc1cc(NC(C)=O)ccc1-2 | inactive |
| Cc1ccc(C(C)(C)C)c(O)c1 | inactive |
| C[C@]12C=CC(=O)C=C1CC[C@H]1[C@@H]3C[C@@H](O)[C@](O)(C(=O)CO)[C@@]3(C)C[C@H](O)[C@@]12F | inactive |
| Cc1ccc2c(c1)C(=O)OC2=O | inactive |
| c1ccc2c(c1)ccc1ncccc12 | inactive |
| FC(F)(F)C(Cl)Br (stereo unspecified) | inactive |
| CC(C)=CCO | inactive |
| CC(=O)Oc1c(C)c(C)c2c(c1C)CC[C@@](C)(CCC[C@H](C)CCC[C@H](C)CCCC(C)C)O2 | inactive |
| CC(=O)[C@@]1(O)CC[C@H]2[C@@H]3C[C@H](C)C4=CC(=O)C=C[C@]4(C)[C@@]3(F)[C@@H](O)C[C@@]21C | inactive |
| Cc1ccc(C)c(O)c1 | inactive |

| Structure (SMILES) | Potency |
| --- | --- |
| [Na+] | inactive |
| C1COCCN1 | inactive |
| OCCNCCO | inactive |
| COC(=O)c1ccc(C)cc1 | inactive |
| CC(C)(C)c1cccc(C(C)(C)C)c1O | inactive |
| O=C1OC2(c3ccccc31)c1cc(I)c(O)c(I)c1Oc1c2cc(I)c(O)c1I | 15.5 µM (active) [middle of 4 runs] |
| Oc1c(Cl)ccc(Cl)c1Cl | inactive |
| C=CN1CCCC1=O | inactive |
| NCCOCCO | inactive |
| CCCOCCO | inactive |
| CC1(C)C(C=C(Cl)Cl)C1C(=O)OCc1cccc(Oc2ccccc2)c1 (stereo unspecified) | inactive |
| Brc1nc2ccccc2s1 | inactive |
| CCCCCC=O | inactive |
| CN(C)C | inactive |
| c1ccc2c(c1)[nH]c1ccccc12 | inactive |
| O=C(O)CCCCCCCCCCCC(=O)O | inactive |
| NCCN | inactive |
| CC1(C)O[C@@H]2C[C@H]3[C@@H]4C[C@H](F)C5=CC(=O)C=C[C@]5(C)[C@@]4(F)[C@@H](O)C[C@]3(C)[C@]2(C(=O)CO)O1 | inactive |
| CCCCCCC(C)O (stereo unspecified) | inactive |

Experiment: qHTS RealTime-Glo MT Cell Viability Assay in HepG2 cells - 40 hour (AID 1224870)
Details: RealTime-Glo luminescence; series mostly up to 76.8 µM
Summary of the method: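 HepG2 cells (600/well) mixed with RealTime-Glo MT reagent, settled 5 h at 37 C/5% CO2 before compound addition. Nonlytic NanoLuc luminescence from viable-cell prosubstrate reduction read repeatedly during 40 h treatment at 37 C.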

| Structure (SMILES) | Potency |
| --- | --- |
| CCC(Cc1c(I)cc(I)c(N)c1I)C(=O)O (stereo unspecified) | inactive |
| CCO[Si](CCCNC(N)=O)(OCC)OCC | inactive |
| CCCN1C=CN(C)C1 | inactive |
| Cc1ccc(S(=O)(=O)NCl)cc1 | inactive |
| O=C(O)c1cc(=O)[nH]c(=O)[nH]1 | inactive |
| [O-]/[N+](=N\O)c1ccccc1 | inactive |
| CC(=O)Nc1ccc2c(c1)Cc1cc(NC(C)=O)ccc1-2 | inactive |
| Cc1ccc(C(C)(C)C)c(O)c1 | inactive |
| Cc1ccc2c(c1)C(=O)OC2=O | inactive |
| c1ccc2c(c1)ccc1ncccc12 | inactive |
| CC(=O)Oc1c(C)c(C)c2c(c1C)CC[C@@](C)(CCC[C@H](C)CCC[C@H](C)CCCC(C)C)O2 | inactive |
| COC(=O)c1ccc(C)cc1 | inactive |
| O=C1OC2(c3ccccc31)c1cc(I)c(O)c(I)c1Oc1c2cc(I)c(O)c1I | 24.6 µM (active) and 12.4 µM (active) and 29.8 µM (active) |
| NCCOCCO | inactive |
| CN(C)C | inactive |
| O=C(O)CCCCCCCCCCCC(=O)O | inactive |
| CC1(C)O[C@@H]2C[C@H]3[C@@H]4C[C@H](F)C5=CC(=O)C=C[C@]5(C)[C@@]4(F)[C@@H](O)C[C@]3(C)[C@]2(C(=O)CO)O1 | inactive |
